# Results published in PubChem BioAssay (NCATS).
# Inconclusive results are not listed. A number with no mark means an inactive call. Activity calls are given as the source filed them. The call rests on the fitted dose curve; in most records, active means well fitted inhibition curve with a large enough effect; inconclusive means small, poorly fitted or top-dose-only effect; inactive means flat fitted curve, though single readings scatter.
# Target: Dual specificity protein kinase CLK4 (Homo sapiens) (UniProt Q9HAZ1)
# Sequence (Q9HAZ1 whole entry, looked up): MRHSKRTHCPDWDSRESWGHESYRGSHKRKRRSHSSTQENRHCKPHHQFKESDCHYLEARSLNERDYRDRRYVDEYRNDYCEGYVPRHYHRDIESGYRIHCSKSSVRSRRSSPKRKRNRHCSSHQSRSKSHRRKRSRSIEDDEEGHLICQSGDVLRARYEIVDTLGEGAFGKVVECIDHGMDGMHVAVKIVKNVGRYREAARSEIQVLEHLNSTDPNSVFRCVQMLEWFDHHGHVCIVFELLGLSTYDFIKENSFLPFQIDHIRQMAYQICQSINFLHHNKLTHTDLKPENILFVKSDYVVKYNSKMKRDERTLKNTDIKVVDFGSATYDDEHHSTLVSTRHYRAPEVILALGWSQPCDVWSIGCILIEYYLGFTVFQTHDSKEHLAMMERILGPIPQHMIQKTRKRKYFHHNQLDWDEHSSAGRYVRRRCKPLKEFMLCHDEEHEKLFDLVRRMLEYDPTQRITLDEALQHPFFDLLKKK
# Assay: qHTS Assay for Inhibitors of CDC-like Kinase 4 (ADP-FP Assay) (AID 1795); further: nearly all actives have a fitted effect of over 60% in size;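 on activity change, negative = inhibition: recombinant human CLK4 phosphorylating RS repeat peptide at 1 µM ATP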
# Details: Transcreener ADP fluorescence polarization; series mostly up to 50 µM; activity change, negative = inhibition: at the top concentration
# Method: NIH Molecular Libraries Probe Production Centers Network [MLPCN] NIH Chemical Genomics Center [NCGC] MLPCN Grant: 1R03MH084827-01 Assay Submitter (PI): Tom Misteli NCGC Assay Overview: Clk4 (Invitrogen cat # PV3839) was assayed using ATP and the RS repeat peptide (AnaSpec cat # 61722) as substrates using Transcreener (trade mark), a competitive fluorescence polarization (FP) assay. For the present assay, we used the Orange TranscreenerTM ADP2 (BellBrooks Labs, Madison, Wis) detection system to monitor ADP production in the kinase reaction. […] This allows the ADP tracer to freely rotate leading to a decrease in the observed FP value. The amount of ADP produced can then be calculated using a calibration curve. The positive control for the assay was TG003 (Sigma-Aldrich, cat # 300801-52-9) which is a Clk4 inhibitor [2].
# NCGC Assay Protocol Summary: Two uL/well of substrate-buffer solution (100 uM RS peptide, 1 uM ATP, 25 mM Tris pH7.5, 10 mM MgCl2, 0.5 mM EGTA, 2.5 mM DTT, 0.01% Triton X-100 final concentration) was dispensed into 1,536-well assay plates (Greiner, solid black medium-binding plates) with Aurora Discovery BioRAPTR Flying Reagent Dispenser (FRD; Beckton-Dickenson). Using a Kalypsys pin tool equipped with a 1,536-pin tool, 23 nL of compound solution was transferred to the assay plate. Two uL/well Clk4-buffer solution (6.25 nM Clk4, 25 mM Tris pH 7.5, 10 mM MgCl2, 0.5 mM EGTA, 2.5 mM DTT, 0.01% Triton X-100, final concentration) was then added using the FRD yielding a total kinase reaction volume of 4 uL/ well. Then 4 uL/well of detection mixture (4 nM orange fluorescent tracer, 1 ug/mL ADP antibody, final concentration) was then added after an hour and the polarization signal was measured using the EnVision plate reader (PerkinElmer, Waltham, MA) after 30 min of room temperature incubation using the following filters and program settings: BODIPY TMR FP dual Enh mirror (barcode 682); BODIPY-TMR 531 (barcode 105) excitation; BODIPY-TMR FP P/S polarized 595 nm filters (barcodes 210 and 211, respectively); 100% light; 150 flashes; 1.35 G-factor; Detector gains were 685 for the 1st detector; 630 for the 2nd detector.
# On the % scale 0 is the no-effect control and ±100 the full control effect; potency means the concentration at half of the fitted maximal effect.
Structure (SMILES),"activity change, negative = inhibition",Potency
O=c1c(-c2cc(F)cc(F)c2)nc2cnc(N3CCOCC3)nc2n1Cc1ccc(F)cc1,7.35%,
CCNc1ncc2nc(-c3cc(F)cc(F)c3)c(=O)n(CCOC)c2n1,3.37%,
c1cc(NC2CC2)nc(-c2ccoc2)n1,0.842%,
c1ccc(CNc2ncnc3ccc(-c4ccoc4)cc23)cc1,,12.6 µM (active)
COc1ccc(-c2nc3cncnc3n(-c3ccccc3)c2=O)cc1,8.04%,
COc1ccc2[nH]cc(CCNc3cc(-c4ccccc4Cl)ncn3)c2c1,,12.6 µM (active)
Cn1c(=O)c(-c2ccc(F)cc2)nc2cnc(Nc3ccccc3)nc21,3.06%,
CN(C)c1ccc(-c2cncnc2Nc2ccccc2)cc1,-6.43%,
COc1ccc2[nH]cc(CCNc3ccnc(-c4cccc(C#N)c4)n3)c2c1,,8.91 µM (active)
COc1ccccc1-c1nc(N(C)Cc2ccco2)c2ccccc2n1,4.75%,
COCCn1c(=O)c(-c2cccc(C#N)c2)nc2cnc(N3CCOCC3)nc21,13.2%,
Cn1cc(-c2nc3cnc(N4CCNCC4)nc3n(-c3ccccc3)c2=O)c2ccccc21,8.27%,
CN(Cc1ccco1)c1ccnc(-c2cccnc2)n1,-10.1%,
COc1ccccc1CNc1ncnc2ccc(-c3ccc4c(c3)OCO4)cc12,,0.0251 µM (active)
Cc1nc2cncnc2n(Cc2ccc(F)cc2)c1=O,2.95%,
COc1ccccc1CNc1cc(-c2ccc(C(=O)N(C)C)cc2)ncn1,,11.2 µM (active)
CN(Cc1ccco1)c1ccnc(-c2ccccc2C(F)(F)F)n1,9.89%,
CCNc1ncc2nc(-c3ccccc3)c(=O)n(C)c2n1,5.58%,
COc1ncc2nc(-c3ccccc3)c(=O)n(C3CC3)c2n1,5.05%,
COc1cccc(Cn2c(=O)c(-c3cccc(C#N)c3)nc3cnc(N4CCOCC4)nc32)c1,7.18%,

Structure (SMILES),"activity change, negative = inhibition",Potency
O=c1c(CCc2ccccc2)nc2cnc(N3CCOCC3)nc2n1C1CC1,54%,
Cc1ccccc1-c1cc(N(C)Cc2ccco2)ncn1,6.05%,
CCNc1ncc2nc(-c3ccc(F)cc3)c(=O)n(CCc3ccccc3)c2n1,26.6%,
COc1cccc(-c2ccc3ncnc(NCCc4c[nH]c5ccc(OC)cc45)c3c2)c1,,0.631 µM (active)
Cc1nc2cnc(Oc3ccccc3)nc2n(C2CC2)c1=O,8.53%,
CCNc1ncc2nc(-c3cccs3)c(=O)n(Cc3ccc(F)cc3)c2n1,13.6%,
CCNc1ncc2nc(-c3ccc(Cl)cc3)c(=O)n(Cc3ccc(F)cc3)c2n1,6.36%,
COc1ccc(-c2nc3cnc(N4CCN(C)CC4)nc3n(C3CC3)c2=O)cc1,4.55%,
COCCn1c(=O)c(-c2cc(F)cc(F)c2)nc2cnc(N(C)C)nc21,4.36%,
COc1cccc(-c2nc(NCc3ccc(OC)cc3OC)c3ccccc3n2)c1,6.78%,
COc1cccc(-c2nccc(NCc3ccc(OC)cc3OC)n2)c1,-23.4%,
O=c1cnc2cnc(Oc3ccccc3)nc2n1C1CC1,5.74%,
N#Cc1ccccc1-c1ccc2ncnc(NCCN3CCOCC3)c2c1,-19.7%,
COc1ccc(CNc2ccnc(-c3cccnc3)n2)c(OC)c1,-9.26%,
Cc1noc(C)c1-c1nccc(N2CCN(C)CC2)n1,8.35%,
N#CCCn1c(=O)c(-c2ccc(F)cc2)nc2cnc(N3CCNCC3)nc21,4.9%,
COc1ccc(CNc2ncncc2-c2ccc(N(C)C)cc2)c(OC)c1,-1.91%,
CN(Cc1ccco1)c1ncncc1-c1cccnc1,-2.63%,
Cc1ccccc1-c1nc(NC2CC2)c2ccccc2n1,,10 µM (active)
COc1ncc2nc(-c3cn(C)c4ccccc34)c(=O)n(C[C@H]3CCCO3)c2n1,3.99%,
